Measured values: PubChem BioAssay AID652016 (National Center for Advancing Translational Sciences (NCATS), 2013)
Records with an inconclusive call do not appear. Calls of active or inactive are those of the source. Calls follow the shape of the dose curve; as a rule, active = well fitted inhibition curve with a large enough effect; inconclusive = small, poorly fitted or top-dose-only effect; inactive = flat fitted curve, though single readings scatter.

Molecular target: Luciferin 4-monooxygenase (Photinus pyralis) (UniProt P08659)
Sequence (P08659 whole entry, looked up): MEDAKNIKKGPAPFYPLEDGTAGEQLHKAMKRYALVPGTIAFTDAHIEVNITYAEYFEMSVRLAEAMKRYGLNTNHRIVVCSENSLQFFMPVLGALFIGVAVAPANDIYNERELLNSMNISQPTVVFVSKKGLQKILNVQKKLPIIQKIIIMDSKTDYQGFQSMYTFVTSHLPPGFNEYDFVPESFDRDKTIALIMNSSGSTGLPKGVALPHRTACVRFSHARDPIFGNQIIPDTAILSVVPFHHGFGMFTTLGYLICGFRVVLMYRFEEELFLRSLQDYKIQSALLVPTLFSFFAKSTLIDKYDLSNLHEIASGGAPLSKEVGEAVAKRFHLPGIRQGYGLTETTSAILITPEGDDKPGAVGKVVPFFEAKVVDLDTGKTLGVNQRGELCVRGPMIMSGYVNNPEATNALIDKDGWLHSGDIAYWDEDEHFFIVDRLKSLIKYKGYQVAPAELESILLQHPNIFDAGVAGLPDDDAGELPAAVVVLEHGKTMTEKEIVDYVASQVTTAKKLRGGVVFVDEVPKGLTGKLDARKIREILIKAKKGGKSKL
Assay: qHTS Assay for Inhibitors of Firefly Luciferase from the GSK Published Protein Kinase Inhibitor Set
Conditions: purified firefly luciferase, luminescence inhibition; series mostly up to 57.5 µM; activity change, negative = inhibition: at the top concentration
Outline: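 Purified P. pyralis luciferase, 10nM, with 10uM D-luciferin and 10uM ATP in 50mM Tris acetate pH 7.5, 10mM Mg acetate, 0.01% Tween-20, 0.05% BSA. Titration ~60uM to 300pM; luminescence read after about 5 min.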
% is scaled to controls: 0 for no effect and ±100 for the full control effect.

Activity change, negative = inhibition, inactive:
Fc1ccc(-c2nc3n(c2-c2ccncc2)CCS3)cc1 -5.01%
COc1cc2c(cc1Nc1nc(Nc3ccsc3C(N)=O)c3cc[nH]c3n1)N(C(=O)CN(C)C)CCC2 4.82%
NS(=O)(=O)c1ccc(Nc2ncc(-c3ccccc3)o2)cc1 -5.78%
CC(Oc1cc(-n2cnc3ccc(OCC(O)CO)cc32)sc1C(N)=O)c1ccccc1Cl (centres undefined) 6.05%
CCn1cc(-c2ccnc3[nH]ccc23)c(-c2cccc(NC(=O)Nc3ccc(OCc4ccccc4)cc3)c2)n1 17.6%
FC(F)(F)CNc1nccc(-c2cnn3ncccc23)n1 -26.5%
N#Cc1cccc(Nc2nccc(-c3cnn4ncccc34)n2)c1 6.81%
COc1ccc2ncn(-c3cc(OC(C)c4ccccc4C(F)(F)F)c(C(N)=O)s3)c2c1 (centres undefined) 13.7%
NS(=O)(=O)c1ccc(N=Nc2c(O)[nH]c3cccc(CCc4ccncc4)c23)cc1 7.91%
COc1cc(Nc2nccc(-c3cnn4ncccc34)n2)cc(OC)c1 -15.6%
CS(=O)(=O)CCNCc1ccc(-c2ccc3ncnc(Nc4ccc(OCc5cccc(F)c5)c(C(F)(F)F)c4)c3c2)o1 -13%
COC(=O)Nc1nc2ccc(Sc3ccc(NC(=O)Nc4cc(C(F)(F)F)ccc4F)cc3)cc2[nH]1 15%
COc1ccc2ncnc(Nc3ccc(OCc4ccccc4)cc3)c2c1 -15.7%
CN1CCC(C(=O)Nc2n[nH]c3nnc(-c4ccccc4)cc23)CC1 4.91%
CNC(=O)c1ncccc1Nc1nc(Nc2cc3c(cc2OC)CCCN3C(=O)CN(C)C)nc2[nH]ccc12 14.4%
NC(=O)c1cc(-c2ccc(F)cc2)cc(-c2ccncc2)c1N 0.778%
COc1ccc2nc3c4nc5ccc(OC)cc5c4c4c(=O)[nH]c(=O)c4c3c2c1 -4.51%
Cc1cc(O)cc(C)c1C=Cc1cncc(C(=O)N(C)C)c1 9.42%

Potency, inactive:
CCn1c(-c2nonc2N)nc2c(C#CC(C)(C)O)nc(OCC(N)c3ccccc3)cc21 (centres undefined)
